PubChem BioAssay AID504332 (National Center for Advancing Translational Sciences (NCATS), 2011)
About 31,000 (8.9%) of roughly 350,000 compounds were called active. Not shown: some 15% with an inconclusive outcome. The call rests on the fitted dose curve; in most records, active means well fitted inhibition curve with a large enough effect; inconclusive means small, poorly fitted or top-dose-only effect; inactive means no such curve, though single readings can be large or run the other way. What follows is part of a selection rich in actives, with near analogues and random picks from the rest. A call without a number means that no potency is given here.

Molecular target: Histone-lysine N-methyltransferase EHMT2 (Homo sapiens) (UniProt Q96KQ7)
Assay: qHTS Assay for Inhibitors of Histone Lysine Methyltransferase G9a; further: nearly all actives have a fitted effect of over 75% in size
Details: G9a H3K9 monomethylation, AlphaScreen, 2 h; series mostly up to 59 µM
In short: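 Quantitative HTS format: methyltransferase activity on a biotin-tagged H3K9 peptide is measured by AlphaScreen, using a rabbit anti-monomethyl-H3K9 antibody with streptavidin donor and anti-IgG acceptor beads. Final levels are 20 nM enzyme, 500 nM peptide, 20 uM SAM; 2 h RT.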
Potency means the concentration at half of the fitted maximal effect.

Sequence of Histone-lysine N-methyltransferase EHMT2 (Homo sapiens) (Q96KQ7 913-1193 limits assumed): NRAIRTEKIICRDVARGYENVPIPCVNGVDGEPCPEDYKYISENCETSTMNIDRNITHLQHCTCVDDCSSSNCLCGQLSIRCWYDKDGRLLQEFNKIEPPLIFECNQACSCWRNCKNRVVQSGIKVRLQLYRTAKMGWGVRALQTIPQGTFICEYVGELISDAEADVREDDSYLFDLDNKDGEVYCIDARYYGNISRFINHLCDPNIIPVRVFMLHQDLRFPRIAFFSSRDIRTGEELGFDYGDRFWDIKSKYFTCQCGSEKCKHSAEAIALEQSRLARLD

| SMILES | Potency | activity, negative = inhibition |
| --- | --- | --- |
| O=C(CNC(=O)c1ccc(Br)o1)NCC1CCCO1 (stereo unspecified) |  | 36.6% [at 102 µM] (inactive) |
| C=CCn1c(SCC(=O)NCc2ccccc2)nnc1-c1cc(Br)ccc1O | 10 µM (active) |  |
| CCCn1c2ccccc2c2cnn(CC(=O)N(CC)c3cc(C)ccc3C)c(=O)c21 | inactive |  |
| O=C(NC1CC1)c1ccc2c(c1)NC(=O)c1ccccc1S2 | inactive |  |
| Cc1cc(C(=O)OC(C)C(=O)NC2CCCCC2C)c(C)o1 (stereo unspecified) | inactive |  |
| Cc1cccc(N(C(=O)Cc2cccs2)C(C(=O)NCc2ccco2)c2ccncc2)c1 (stereo unspecified) | inactive |  |
| O=C(O)CCC(=O)NCc1ccc(C(=O)O)cc1 | inactive |  |
| CC(NC(=O)Nc1cccc([N+](=O)[O-])c1)c1ccc2c(c1)OCO2 (stereo unspecified) | inactive |  |
| N#Cc1nc(/C=C/c2ccc(F)cc2)oc1NC1CCCCC1 | inactive |  |
| CCc1ccc(NC(=O)CN2C(=O)C(c3ccccc3)=NC23CCCCCC3)cc1 | inactive |  |
| O=C(NCCCc1ccccc1)C(=O)c1c[nH]c2ccccc12 | inactive |  |
| O=C(/C=C/c1ccccc1[N+](=O)[O-])NCC1CCCO1 (stereo unspecified) | inactive |  |
| Cc1cc(C)c2oc(C(=O)Nc3ccc(S(=O)(=O)N4CCCCCC4)cc3)cc(=O)c2c1 | inactive |  |
| O=C(COc1ccc(Cl)cc1)Nc1ccc(-c2nc3cc(Cl)ccc3o2)c(O)c1 | inactive |  |
| N#CC1=C(N)Oc2[nH]c(=S)[nH]c(=O)c2C12C(=O)Nc1ccccc12 (stereo unspecified) | 35.5 µM (active) |  |
| Cc1cccc(-c2nc(SCC(=O)Nc3cc(C)on3)c3c(=O)n(C)c(=O)n(C)c3n2)c1 | inactive |  |
| COc1cc(Nc2nc3ccc(Cl)cc3n3cnnc23)cc(OC)c1OC | inactive |  |
| CCOC(=O)c1c(C)oc2ccc(OCC(=O)N(CC)CC)cc12 | inactive |  |
| Cc1noc(/C=C/N(C)C)c1S(=O)(=O)N1CCCC(C(=O)Nc2cccc(F)c2)C1 (stereo unspecified) | inactive |  |
| Cc1cc(C)c(NC(=O)Cn2c(SCC(=O)NCc3ccccc3)nc3ccccc32)c(C)c1 | inactive |  |
| CCOc1ccc(CC(=O)NC2CCN(Cc3ccccc3)CC2)cc1 |  | -4.74% [at 102 µM] (inactive) |

| SMILES | Potency | activity, negative = inhibition |
| --- | --- | --- |
| CCc1cccc(C)c1NC(=S)N(CCCN1CCN(C)CC1)Cc1cccs1 | inactive |  |
| O=C(NCc1ccccc1)[C@H]1C[C@@H]1[C@H](NP(=O)(c1ccccc1)c1ccccc1)c1ccccc1 | 28.2 µM (active) |  |
| COc1ccccc1-n1nnnc1SCC(=O)NC(=O)Cc1ccccc1 |  | 17.7% [at 2.33 µM] (inactive) |
| O=C(CN1CCCCCC1)Nc1ccc(Br)cc1[N+](=O)[O-] | 35.5 µM (active) |  |
| Cc1cc(-c2n[nH]c(=S)n2/N=C/c2ccco2)n[nH]1 |  | -104% [at 12.7 µM] (inactive) |
| Cc1ccc(O)c(NC(=O)c2cc(-c3ccc(F)cc3)no2)c1 | 8.91 µM (active) |  |
| Cc1csc2nc(COC(=O)c3ccccc3NC(=O)c3ccccc3Cl)cc(=O)n12 | inactive |  |
| Cc1cc(C(=O)N/N=C\C(Br)=C\c2ccccc2)c(C)o1 |  | -42.4% [at 102 µM] (inactive) |
| COc1ccc(CNC(=O)C2CCN(C(=O)c3ccco3)CC2)cc1 | inactive |  |
| Cc1ccc(Nc2c(-c3ccc(N(C)C)cc3)nc3nc[nH]n23)cc1 | 2.51 µM (active) |  |
| COc1ncnc2c1N=C1CC(C)(C)CC(N)=C1S2 | 3.16 µM (active) |  |
| Cn1c(C(=O)N2CCC(C(=O)N3CCN(c4ccccc4)CC3)CC2)cc2sccc21 | inactive |  |
| Cc1nc(N2CCOCC2)c2c(C(=O)NCc3cccc(Cl)c3)c(C)oc2n1 | inactive |  |
| CCc1ccccc1OCC(=O)Nc1ccc2c(c1)OCCO2 |  | -6.66% [at 102 µM] (inactive) |
| O=C(CC(=O)N/N=C\c1ccc(F)cc1)NCCc1ccccc1 |  | 2.67% [at 0.501 µM] (inactive) |
| Cc1cccc(C(=O)Nc2ccc(-c3nc4ccccc4s3)c(C)c2)c1 | inactive |  |
| O=C(/C=C/c1c(F)cccc1Cl)Nc1nn[nH]n1 | 39.8 µM (active) |  |
| COc1ccc2oc(=O)c(-c3cn4c(n3)sc3cc(OC)ccc34)cc2c1 | inactive |  |
| COc1ccc(OCC(=O)Nc2cccc(C(=O)OCc3cc(=O)n4nc(C)sc4n3)c2)cc1 | inactive |  |
| Cc1ccc(N2CC(NC(=O)Cc3cccs3)CC2=O)cc1 (stereo unspecified) | inactive |  |
| Cc1cc(=O)oc2c(C)c(OC(C)C(=O)NC3CCN(Cc4ccccc4)CC3)ccc12 (stereo unspecified) | inactive |  |

| SMILES | Potency | activity, negative = inhibition |
| --- | --- | --- |
| CCCn1ccc2c(OCC(=O)NCc3ccc(F)cc3)cccc2c1=O | inactive |  |
| O=C(Cc1ccc(Cl)cc1)NCc1nc(-c2ccccc2)no1 |  | 2.46% [at 102 µM] (inactive) |
| S=C(NC1CCCCC1)NN1CCOCC1 | 50.1 µM (active) |  |
| COc1ccc(CNc2nc(-c3ccc(Cl)cc3)nn2C(=O)c2ccccc2)cc1 | inactive |  |
| Cc1cccc(-n2c(C)cc(/C=N\NC(=O)c3cccs3)c2C)c1 | inactive |  |
| O=c1cc(-c2ccccc2)[nH]c2cc(F)ccc12 | inactive |  |
| COC(=O)C1=C(C)N=C2SC(C)C(=O)N2C1/C=C/c1ccccc1 (stereo unspecified) | inactive |  |
| Cc1ccccc1-c1nc(CS(=O)(=O)CC(=O)Nc2cc(Cl)cc(Cl)c2)c(C)o1 | inactive |  |
| COc1cccc(OCC(O)CNC(=O)c2oc3c(C)c(C)ccc3c2C)c1 (stereo unspecified) | inactive |  |
| COc1ccc(NC(=O)CSc2ncnc3[nH]ncc23)cc1 | inactive |  |
| Cc1cccc(NC(=S)Nc2ccc(Cl)c(Cl)c2)c1 | inactive |  |
| O=C(N/N=C\c1cc2c(cc1Cl)OCO2)c1ccc(Br)s1 | inactive |  |
| CC(=O)Oc1cccc(N2C(=O)CC(Nc3ccc(N4CCOCC4)cc3)C2=O)c1 (stereo unspecified) |  | -45.5% [at 12.7 µM] (inactive) |
| COc1ccccc1CSc1nc2ccccc2[nH]1 | inactive |  |
| CCN1C(=O)[C@H]2[C@@H](c3ccc(-c4ccc(F)cc4)cc3)N[C@@](Cc3ccccc3)(C(=O)OC)[C@H]2C1=O |  | 15.2% [at 2.33 µM] (inactive) |
| Cc1c(C(=O)CN2CCOCC2)[nH]c2ccccc12 | 39.8 µM (active) |  |
| Cc1cccc2nc(-c3ccc(Cl)s3)c(Nc3ccc4c(c3)OCCO4)n12 | 10 µM (active) |  |
| O=C(CSc1ncc(S(=O)(=O)c2ccc(Br)cc2)c(=O)[nH]1)Nc1ccc2c(c1)OCCO2 | inactive |  |
| O=C(c1ccc(S(=O)(=O)N2CCCC2)cc1)N1CCN(c2ccccc2F)CC1 | inactive |  |
